Assay results as given in PubChem BioAssay AID1159580 (chemical genetic matrix, 2015).
Among all 5,500 compounds or so, about 2,000 (36%) were called active. Inconclusive results (about 18%) are left out. Cut-off read from the data, not from the text of the source: active = normalized growth mostly below about 0.91 (no sharp cut-off); inconclusive = no clear call, values can overlap the other calls; inactive = mostly above about 0.92. Some of the results follow.

Test: chemical genetic growth profiling, strain panel (AID 1159580);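 note: tested at 20 µM; growth read once vehicle control cultures reached saturation at 30 °C; 1 = growth at the plate median or of vehicle wells; lower values mean less growth of the strain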
Conditions: growth OD

Measured: normalized growth

CCCCCCOc1ccccc1C(N)=O
active: S. cerevisiae deletion strains, locus YJR043C, strain POL32, hits give low values 0.529 | S. cerevisiae deletion strains, locus YJR066W, strain TOR1, hits give low values 0.815 | S. cerevisiae deletion strains, locus YKL009W, strain mrt4, hits give low values 0.768 | S. cerevisiae deletion strains, locus YKL068W, hits give low values 0.851 | S. cerevisiae deletion strains, locus YKL085W, strain MDH1 (second series), hits give low values 0.826 | S. cerevisiae deletion strains, locus YKL085W, strain MDH1, hits give low values 0.826 | S. cerevisiae deletion strains, locus YKL160W, strain elf1, hits give low values 0.883 | S. cerevisiae deletion strains, locus YKL190W, strain CNB1, hits give low values 0.281 | S. cerevisiae deletion strains, locus YKR001C, strain vps1, hits give low values 0.678 | S. cerevisiae deletion strains, locus YLL001W, strain dnm1, hits give low values 0.887 | S. cerevisiae deletion strains, locus YLL026W, hits give low values 0.877 | S. cerevisiae deletion strains, locus YLR027C, strain aat2, hits give low values 0.898 | S. cerevisiae deletion strains, locus YLR058C, strain SHM2, hits give low values 0.641 | S. cerevisiae deletion strains, locus YLR102C, strain apc9, hits give low values 0.667 | S. cerevisiae deletion strains, locus YLR113W, strain HOG1, hits give low values 0.85 | S. cerevisiae deletion strains, locus YLR221C, strain rsa3, hits give low values 0.845 | S. cerevisiae deletion strains, locus YLR258W, strain gsy2, hits give low values 0.862 | S. cerevisiae deletion strains, locus YLR268W, strain sec22, hits give low values 0.308 | S. cerevisiae deletion strains, locus YLR320W, strain mms22, hits give low values 0.59 | S. cerevisiae deletion strains, locus YLR330W, strain CHS5, hits give low values 0.355 | S. cerevisiae deletion strains, locus YLR342W, strain FKS1 (second series), hits give low values 0.366 | S. cerevisiae deletion strains, locus YLR342W, strain FKS1, hits give low values 0.859 | S. cerevisiae deletion strains, locus YLR371W, strain rom2, hits give low values 0.566 | S. cerevisiae deletion strains, locus YLR418C, strain cdc73, hits give low values 0.207 | S. cerevisiae deletion strains, locus YML016C, strain PPZ1, hits give low values 0.822 | S. cerevisiae deletion strains, locus YML032C, strain rad52, hits give low values 0.526 | S. cerevisiae deletion strains, locus YML120C, strain ndi1, hits give low values 0.857 | S. cerevisiae deletion strains, locus YML124C, strain tub3, hits give low values 0.725 | S. cerevisiae deletion strains, locus YMR058W, strain fet3, hits give low values 0.807 | S. cerevisiae deletion strains, locus YMR078C, strain ctf18, hits give low values 0.361 | S. cerevisiae deletion strains, locus YMR125W, strain sto1, hits give low values 0.785 | S. cerevisiae deletion strains, locus YMR205C, strain PFK2, hits give low values 0.835 | S. cerevisiae deletion strains, locus YMR223W, strain ubp8, hits give low values 0.55 | S. cerevisiae deletion strains, locus YMR307W, strain GAS1, hits give low values 0.457 | S. cerevisiae deletion strains, locus YNL067W, strain RPL9B, hits give low values 0.599 | S. cerevisiae deletion strains, locus YNL071W, strain lat1, hits give low values 0.57 | S. cerevisiae deletion strains, locus YNL153C, strain GIM3, hits give low values 0.502 | S. cerevisiae deletion strains, locus YNL209W, strain ssb2, hits give low values 0.902 | S. cerevisiae deletion strains, locus YNL233W, strain BNI4, hits give low values 0.326 | S. cerevisiae deletion strains, locus YNL248C, strain rpa49, hits give low values 0.865 | S. cerevisiae deletion strains, locus YNL250W, strain rad50, hits give low values 0.871 | S. cerevisiae deletion strains, locus YNL271C, strain bni1, hits give low values 0.696 | S. cerevisiae deletion strains, locus YNL298W, strain CLA4, hits give low values 0.778 | S. cerevisiae deletion strains, locus YNL307C, strain MCK1, hits give low values 0.0873 | S. cerevisiae deletion strains, locus YNL322C, strain KRE1, hits give low values 0.705 | S. cerevisiae deletion strains, locus YNR052C, strain pop2, hits give low values 0.797 | S. cerevisiae deletion strains, locus YOL006C, strain TOP1, hits give low values 0.135 | S. cerevisiae deletion strains, locus YOL147C, strain pex11, hits give low values 0.243 | S. cerevisiae deletion strains, locus YOR061W, strain CKA2, hits give low values 0.794 | S. cerevisiae deletion strains, locus YOR069W, strain VPS5, hits give low values 0.798 | S. cerevisiae deletion strains, locus YOR070C, strain gyp1, hits give low values 0.891 | S. cerevisiae deletion strains, locus YOR083W, strain WHI5, hits give low values 0.855 | S. cerevisiae deletion strains, locus YOR106W, strain vam3, hits give low values 0.861 | S. cerevisiae deletion strains, locus YOR136W, strain idh2, hits give low values 0.719 | S. cerevisiae deletion strains, locus YOR144C, strain elg1, hits give low values 0.485 | S. cerevisiae deletion strains, locus YOR184W, strain ser1, hits give low values 0.187 | S. cerevisiae deletion strains, locus YOR270C, strain vph1, hits give low values 0.446 | S. cerevisiae deletion strains, locus YOR316C, strain cot1, hits give low values 0.567 | S. cerevisiae deletion strains, locus YPL051W, strain arl3, hits give low values 0.878 | S. cerevisiae deletion strains, locus YPL078C, strain atp4, hits give low values 0.729 | S. cerevisiae deletion strains, locus YPR119W, strain clb2, hits give low values 0.625 | S. cerevisiae deletion strains, locus YPR141C, strain kar3, hits give low values 0.825 | S. cerevisiae deletion strains, locus YPR163C, strain tif3, hits give low values 0.142 | S. cerevisiae deletion strains, locus YPR167C, strain met16, hits give low values 0.627 | S. cerevisiae deletion strains, strain wtn01, hits give low values 0.444 | S. cerevisiae strains, strain wild type, hits give low values 0.559
inactive: S. cerevisiae deletion strains, locus YKR026C, strain gcn3, hits give low values 0.948 | S. cerevisiae deletion strains, locus YKR091W, strain srl3, hits give low values 0.953 | S. cerevisiae deletion strains, locus YLL041C, strain sdh2, hits give low values 0.94 | S. cerevisiae deletion strains, locus YLR039C, strain RIC1, hits give low values 1.04 | S. cerevisiae deletion strains, locus YLR262C, strain YPT6 (second series), hits give low values 1.11 | S. cerevisiae deletion strains, locus YLR262C, strain YPT6, hits give low values 0.921 | S. cerevisiae deletion strains, locus YLR357W, strain rsc2, hits give low values 1.07 | S. cerevisiae deletion strains, locus YLR370C, strain arc18, hits give low values 0.932 | S. cerevisiae deletion strains, locus YLR384C, strain iki3, hits give low values 0.959 | S. cerevisiae deletion strains, locus YMR129W, hits give low values 0.945 | S. cerevisiae deletion strains, locus YMR231W, strain pep5, hits give low values 0.979 | S. cerevisiae deletion strains, locus YNL183C, strain NPR1, hits give low values 0.869 | S. cerevisiae deletion strains, locus YNL322C, strain KRE1 (second series), hits give low values 0.978 | S. cerevisiae deletion strains, locus YNR049C, strain mso1, hits give low values 0.942 | S. cerevisiae deletion strains, locus YOL012C, strain htz1 0.5 | S. cerevisiae deletion strains, locus YOR001W, strain rrp6, hits give low values 0.904 | S. cerevisiae deletion strains, locus YOR080W, strain dia2, hits give low values 0.951 | S. cerevisiae deletion strains, locus YOR231W, strain MKK1, hits give low values 0.877 | S. cerevisiae deletion strains, locus YOR265W, strain rbl2, hits give low values 0.929 | S. cerevisiae deletion strains, locus YOR290C, strain snf2, hits give low values 0.87 | S. cerevisiae deletion strains, locus YPL106C, strain sse1, hits give low values 1.01 | S. cerevisiae deletion strains, locus YPL240C, strain hsp82, hits give low values 0.945 | S. cerevisiae deletion strains, locus YPL256C, strain CLN2, hits give low values 0.864
